Rtt109 Vps75 – inhibitors of C. albicans Rtt109/Vps75 HAT, primary screen, biochemical, ThioGlo CoA-SH fluorescence, plate reader; purified Rtt109/Vps75, 4 h; Histone acetyltransferase RTT109 (Candida albicans (strain SC5314 / ATCC MYA-2876)), …; inhibition, % at 34.9 µM; 330,000 tested, 0.16% active;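 active means inhibition of at least 50% in every replicate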
PRMT1 FP inh – PRMT1 methyltransferase inhibitors, primary screen, biochemical, fluorescence polarization; Protein arginine N-methyltransferase 1 (Homo sapiens), Q99873; recombinant PRMT1, activity-based probe fluorescence polarization; inhibition, % at 2.79 µM; 370,000 tested, 1.3% active; AID 652257, 2013;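 active means inhibition above about 21% made by adding two undisclosed values, limit read from the data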
LANA-H2B inh – blockers of LANA interaction with H2A/H2B – biochemical, FP readout, HTS, primary screen; inhibition, % (test concentration not listed); AID 2629, 2010; cell-free LANA-H2A/H2B peptide, fluorescence polarization; Protein LANA1 (Human herpesvirus 8 type P (isolate GK18)), Q9QR71; 320,000 tested, 0.6% active; in the data active means inhibition mostly above about 10%, no sharp cut-off; inactive means mostly below about 6.7%
rCAG binder – binders of r(CAG) RNA repeats, primary screen, biochemical, fluorescence. r(CAG) RNA repeat, TO-PRO-1 dye displacement fluorescence. AID 651821, 2012. 370,000 tested, 1.3% active. inhibition, % at 3 µM;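 active means inhibition above the plate cutoff, the mean of all test compounds on that plate plus 3 SD, cut at about 35% in these data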;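 further: higher means more dye released from RNA so lower well fluorescence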
ALR H2O2 inh – inhibitors of human ALR sulfhydryl oxidase, primary screen, biochemical, H2O2 detection, HRP-luminol luminescence, single point. FAD-linked sulfhydryl oxidase ALR (Homo sapiens), P55789. purified ALR, DTT oxidation. inhibition, % (concentration not given with the values). 290,000 tested, 3.8% active;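 active means mean replicate inhibition above about 79%, with every replicate also reaching it, limit read from the data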
ABHD5-PLIN5 inh – ABHD5-PLIN5 interaction inhibitors, primary screen, cell lysate, split luciferase complementation, luminescence. Split G. princeps luciferase complementation, 4 h. inhibition, % at 4 µM. Perilipin-5 (Homo sapiens) + 1-acylglycerol-3-phosphate O-acyltransferase ABHD5 (Homo …. 360,000 tested, 0.78% active;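 active means inhibition above the mean inhibition across every tested compound plus 3 SD, cut at about 22% in these data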
Target sequence (Q00G26 whole entry, looked up): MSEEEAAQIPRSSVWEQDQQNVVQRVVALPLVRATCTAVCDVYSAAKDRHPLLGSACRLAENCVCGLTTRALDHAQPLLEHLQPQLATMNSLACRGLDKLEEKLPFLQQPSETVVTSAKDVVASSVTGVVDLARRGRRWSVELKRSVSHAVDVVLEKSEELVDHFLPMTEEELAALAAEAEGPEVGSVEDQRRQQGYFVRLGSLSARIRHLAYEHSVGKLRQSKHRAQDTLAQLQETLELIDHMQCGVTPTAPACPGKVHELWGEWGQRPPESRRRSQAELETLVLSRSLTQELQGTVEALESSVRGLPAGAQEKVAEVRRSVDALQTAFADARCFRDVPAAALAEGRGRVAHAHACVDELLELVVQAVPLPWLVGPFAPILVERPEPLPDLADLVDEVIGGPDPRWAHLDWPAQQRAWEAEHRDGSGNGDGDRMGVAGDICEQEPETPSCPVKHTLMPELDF
Target sequence (Q8WTS1 whole entry, looked up): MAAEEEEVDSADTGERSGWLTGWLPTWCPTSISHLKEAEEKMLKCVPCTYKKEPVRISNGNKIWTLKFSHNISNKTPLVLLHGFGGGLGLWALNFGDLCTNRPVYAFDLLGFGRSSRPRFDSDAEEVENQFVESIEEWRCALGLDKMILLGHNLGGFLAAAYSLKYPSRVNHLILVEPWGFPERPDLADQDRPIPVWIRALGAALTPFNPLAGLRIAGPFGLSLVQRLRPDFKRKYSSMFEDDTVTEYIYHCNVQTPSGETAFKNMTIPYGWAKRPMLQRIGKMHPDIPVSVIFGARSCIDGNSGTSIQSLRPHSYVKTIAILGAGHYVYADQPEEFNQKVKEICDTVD
ABHD5-PLIN5 conf – ABHD5-PLIN5 interaction inhibitors, confirmation, biochemical, luminescence; shares compounds with ABHD5-PLIN5 inh; inhibition, % at 4 µM; 2,200 tested, 67% active; in the data active means inhibition above about 23%
HNF4 counter – HNF4 dimerization inhibitors, counter-screen for ABHD5-PLIN5 interaction inhibitor project, biochemical, split-luciferase complementation, luminescence; inhibition, % at 4 µM; AID 651674, 2012; 2,200 tested, 77% active; shares compounds with ABHD5-PLIN5 inh;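 active means mean inhibition across replicate wells exceeding the computed hit threshold, cut at about 13% in these data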;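 further: light from luciferase halves that rejoin when HNF4 fusion proteins dimerize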
Hits are given with their value; 0 = inactive; ? = inconclusive; - = not tested or not shown. An excerpt weighted towards active compounds, which were near 5.9% of everything screened.

SMILES	Rtt109 Vps75	PRMT1 FP inh	LANA-H2B inh	rCAG binder	ALR H2O2 inh	ABHD5-PLIN5 inh	ABHD5-PLIN5 conf	HNF4 counter
O=C(O)C1C(c2ccccc2)C(C(=O)OCCCO)C1c1ccccc1 (stereo not drawn)	0	0	0	0	0	0	-	-
C[C@H](CO)N1C[C@H](C)[C@H](CN(C)C(=O)Nc2ccccc2F)OCc2cnnn2CCCC1=O	-	0	-	0	-	0	-	-
COc1ccccc1-c1ccc(OCCCN2CCC(C(O)(c3ccccc3)c3ccccc3)CC2)cc1	-	0	-	0	-	-	-	-
COC(=O)c1cccc(Nc2c3c(nc4ccccc24)CCC3)c1	0	0	-	0	-	0	-	-
Cc1ccc(NC(CC(=O)c2ccccc2)C(=O)O)cc1Cl (stereo not drawn)	0	0	0	0	0	29	0	40
COC(=O)[C@]12C[C@H](CC(=O)N3CCSCC3)C(=O)N(CCc3ccc(OC)c(OC)c3)C1=C[C@H](C1CCCC1)O[C@@H]2C	-	0	-	0	-	-	-	-
CCSC1(SCC)N=C(N)C2(C#N)C(c3ccc(OC)c(OC)c3OC)C12C#N (stereo not drawn)	0	0	0	0	0	25	78	72
CC(NCC(=O)Nc1cc(S(=O)(=O)N2CCOCC2)ccc1Cl)c1ccc(Cl)cc1Cl (stereo not drawn)	0	0	0	0	0	0	-	-
OC(CCN1CCCCC1)(c1ccccc1)C1CC2C=CC1C2 (stereo not drawn)	-	0	-	0	-	-	-	-
COc1ccccc1-c1cc(SC)c(C#N)c(=O)o1	0	0	0	0	0	67	89	93
COc1ccc(C=CC(=O)c2ccc(OC)c(OC)c2)cc1O	-	0	-	0	-	0	-	-
Cc1ccccc1C(=O)Nc1ccc(S(=O)(=O)Nc2onc(C)c2C)cc1	0	0	0	0	0	0	-	-
CC(C)(C)OC(=O)C1=CC[C@@H](c2ccc(Cl)c(Cl)c2)N(S(=O)(=O)c2ccc(F)cc2)[C@H]1c1cccc(F)c1	-	0	-	0	-	0	-	-
COCCCNC(=O)C[C@H]1C[C@@]2(C(=O)OC)C(=C[C@H](COCc3ccccc3)O[C@@H]2C)N(CCc2ccc(OC)c(OC)c2)C1=O	-	0	-	0	-	-	-	-
CC(=O)C(=Cc1cccc(C#N)c1)C(=O)c1ccccc1	-	0	-	0	-	61	95	87
COc1cc(-c2cc(C(=O)Nc3cc(S(=O)(=O)N4CCOCC4)ccc3C)c3ccccc3n2)cc(OC)c1OC	0	0	-	0	-	0	-	-
Cc1ccc(C(=O)Nc2ccccc2C(=O)N2CCCCC2C)cc1 (stereo not drawn)	0	0	0	0	0	106	0	0
COc1cc(OC)cc(C(=O)NC(=S)N(Cc2ccccc2)C(C)C)c1	0	0	0	0	0	45	70	0
CC1(C)Cc2cccc(OCC(=O)N3CCN(c4ccccc4)CC3)c2O1	0	0	0	0	0	82	0	0
O=c1[nH]c(=S)[nH]c2nc(-c3ccccc3)cnc12	0	0	0	0	0	0	-	-
CC1CCCCN1Cc1c(O)ccc2c(=O)c(-c3nc4ccccc4s3)c(N)oc12 (stereo not drawn)	0	0	0	0	0	29	0	0
O=C(/C=C/c1ccco1)N1CCN(S(=O)(=O)/C=C/c2ccccc2)CC1	0	0	-	0	0	29	24	46
Cc1cc2oc(=O)sc2cc1NS(=O)(=O)c1ccccc1	0	92	0	0	-	39	0	0
O=C(NNC1=NS(=O)(=O)c2ccccc21)c1ccc([N+](=O)[O-])cc1	0	0	0	0	0	0	-	-
Cc1ccc(S(=O)(=O)N2C[C@@]3(O)Cn4c(=O)ccc(=O)n4C[C@@]3(OC(=O)NCC3CCCCC3)C2)cc1	-	0	-	0	-	37	58	0
SMILES	Rtt109 Vps75	PRMT1 FP inh	LANA-H2B inh	rCAG binder	ALR H2O2 inh	ABHD5-PLIN5 inh	ABHD5-PLIN5 conf	HNF4 counter
COC(=O)C1(C(=O)OC)c2cc3c(cc2CN(S(=O)(=O)c2ccc(C)cc2)C1CC(C)=O)OCO3 (stereo not drawn)	-	0	-	0	-	0	-	-
C=CCN(CC=C)C(=O)C1c2ccccc2Oc2ccccc21	-	0	-	0	-	0	-	-
CCCCOc1ncnc2c1[nH]c1ccc(OC)cc12	-	0	0	0	0	-	-	-
COc1ccc(/C=C/C(=O)Oc2ccc(C)c(C)c2)cc1OC	0	0	0	0	0	0	-	-
Cc1cc(NC(=O)CSc2nc3ccccc3s2)no1	0	0	0	0	0	0	-	-
Cc1ccc2cc(C#N)c(NCc3ccco3)nc2c1	0	0	0	0	0	23.9	46.2	61.4
C#CCOCCOCCOCCNc1nc(N2CCN(C(=O)CCCCCCCCCCNC(=O)[C@@H](CCSC)n3cc(CCO)nn3)CC2)nc(N2CCN(C(=O)CCCCCCCCCCNC(=O)[C@@H]([C@H](C)O)n3cc(C)nn3)CC2)n1	0	0	0	0	0	53	0	0
COc1cc(NC(=O)CCl)ccc(=O)c1	-	0	-	0	-	0	-	-
Cc1ccc2[nH]c(C(=O)N/N=C/c3ccccc3O)c(C)c2c1	0	0	0	0	0	0	-	-
COc1ccc(C(=O)c2c(C)c3ccccc3n2CC(O)CNC(C)C)cc1 (stereo not drawn)	-	0	0	0	0	26.4	0	0
Cc1ccc(C2C3=C(CCCC3=O)N=C3c4ccccc4C(=O)C32)cc1 (stereo not drawn)	0	0	0	0	-	33.5	51.0	54.7
CCCCNS(=O)(=O)CC1NCc2ccccc21 (stereo not drawn)	-	0	-	0	-	-	-	-
Cc1cc(NC(=O)CCCS(=O)(=O)c2nc(-c3cccs3)cc(C(F)(F)F)n2)no1	0	0	0	0	0	47	74	100
CCOc1ccc(NCc2nc3ccccc3n2CCOc2ccccc2)cc1	0	0	-	0	0	25	0	0
CCOC(=O)N1CCN(C(=O)C2CCN(C(=O)c3ccccc3C)CC2)CC1	?	91	-	0	-	26	38	91
COc1ccc(S(=O)(=O)Nc2cccc3c2O[C@H](CN(C)Cc2ccncc2)[C@@H](C)CN([C@H](C)CO)C3=O)cc1	0	0	0	0	0	24.3	0	0
CC1CN(c2ccc([N+](=O)[O-])c(NCCOc3ccccc3)c2)CCN1 (stereo not drawn)	0	0	0	0	0	28.7	0	0

Screening results as filed in PubChem BioAssay.
